Screens deposited in PubChem by National Center for Advancing Translational Sciences (NCATS).
Shown is part of a subset that was picked to be rich in hits.
KDM5B inh – Primary screen for KDM5B Histone Demethylases FDH-coupled qHTS | Potency, µM (titrated, usually from 57.7 µM), hits mostly inhibitors | 220,000 compounds, 2.6% hits | Lysine-specific demethylase 5B (Homo sapiens), Q9UGL1 | KDM5B demethylase, FDH-coupled NADH fluorescence (FDH is formaldehyde dehydrogenase); active means well fitted inhibition curve with a large enough effect; further: 0% is about no effect; nearly all actives have a fitted effect of over 70% in size
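KDM5BΔAP (200 nM final) in 50 mM HEPES pH 7.5, 0.01% Tween-20 was preincubated 10 min at RT with compound over a concentration range. Substrate mix (H3K4me3 12.5 µM, α-KG 25 µM, Fe²⁺, ascorbate, NAD⁺, FDH) was added, and NADH fluorescence change over 30 min gave dose-response curves.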
An asterisk follows results filed as active; i = inactive. Potency means the concentration at half of the fitted maximal effect.

SMILES	KDM5B inh
COCC(=O)N(C1CCOCC1)C1CCN(C(=O)c2ccc(F)cc2)CC1	i
CC(C)c1cc(C(=O)N2CCC(C(=O)N3CCCCCC3)CC2)c2ccccc2n1	i
Cc1cc(C(=O)NCCC(c2ccccc2)c2ccccc2)c2ccccc2n1	i
c1cncc(-c2ccnc(NCCc3noc(C4CCCC4)n3)n2)c1	31.6µM*
CCc1noc(-c2cccn3c(CNC(=O)Cc4ccc(F)cc4)nnc23)n1	28.2µM*
O=C(c1ccc(Cl)s1)N1CCc2nn(Cc3ccccc3)c(=O)n2CC1	i
O=C(NC1CCCCCC1)c1cccc(Oc2ccccc2)c1	i
COc1cc2c(cc1CN1CCCC(CO)(CC=C(C)C)C1)OCCO2 (stereo not given)	i
COc1ccc(-c2cc(N3CCCC(NC(=O)c4cccc(OC)c4OC)C3)n[nH]2)cc1 (stereo not given)	i
CCOc1ccccc1-n1c(Cc2ccc(O)cc2)n[nH]c1=O	i
Cc1noc(C)c1S(=O)(=O)N1CCc2n[nH]c(=O)n2CC1	i
NC(=O)[C@H](Cc1ccc(O)cc1)NC(=O)[C@@]1(O)C[C@@H](O)[C@H](O)[C@@H](NC(=O)c2ccc(F)c(Cl)c2)C1	i
CN(C)C[C@@H]1CN(C)C[C@H]1NC(=O)c1nn(C)c2ccccc12	31.6µM*
CN(C)C(C(=O)N1CCN(C2CCCC2)C(=O)C1)c1cccc(F)c1 (stereo not given)	i
Cc1noc(C)c1CN1CCC2(CC1)C(C(=O)O)CC(=O)N2C (stereo not given)	i
CC(=O)N1C[C@@H]2CCCN3CCC[C@@H]([C@H]23)[C@H]1CCCC(=O)N1CCN(c2ccccn2)CC1	31.6µM*
Cc1cnc(CC2CCN(C(=O)Cc3cccc(F)c3)C2)n1C(C)C (stereo not given)	i
O=C(NCC1CN(C(=O)Cc2ccc(Oc3ccccc3)cc2)CC12CN(c1ccccc1)C2)c1cccnc1 (stereo not given)	i
CC(C)c1cccc(C(C)C)c1NC(=O)C1CC=CCC1 (stereo not given)	i
COCCN1C[C@]23C=C[C@H](O2)C(C(=O)N(C)Cc2cnccn2)C3C1=O (stereo not given in full)	i
O=C(CCNc1c(-c2ccccc2)nc2cnccn12)NC1CCCC1	28.2µM*
C[C@@H](NC(=O)c1ccccc1)c1onc(-c2ccc(F)cc2)c1C(=O)O	i
Cc1cccc(NC(=O)c2cc3c([nH]c2=O)CC(c2ccccc2)CC3=O)c1 (stereo not given)	i
CCCc1nnc(C[C@@H]2C[C@@H](C(C)C)[C@H](CNCc3cccnc3)C=C2C)o1	i
CCc1ccc(C(C)NC(=O)c2ccc3c(c2)N(S(=O)(=O)c2ccccc2)CC3)cc1 (stereo not given)	i
SMILES	KDM5B inh
O=C(CN1CCN(Cc2ccc(F)cc2)C1=O)NCc1ccccc1Cl	i
CCc1nc2c(c(-c3ccc(Cl)cc3)n1)CCN(Cc1ccc(OC)cc1)CC2	i
Fc1ccc(-c2cnc3n2C[C@H](CNCc2ccc4c(c2)OCO4)OC3)cc1	i
CCOC(=O)CNC(=O)c1ccc(NC(C)=O)cc1	i
COc1ccccc1-n1nc(-c2c(C)nc3scc(CC(=O)NCc4ccco4)n3c2=O)cc1C	28.2µM*
CCNC(=O)c1ccc(CSc2nc3ccncc3n2Cc2ccc(F)cc2)cc1	i
COc1ccc(-c2noc([C@@H]3CCCN3C(=O)Cc3ccccc3C)n2)cc1OC	28.2µM*
COC[C@@H]1[C@H](NC(=O)c2ccc(-n3cccn3)cc2)[C@@H]2CCO[C@H]12	i
Cn1cnc(S(=O)(=O)N2CCC3(CC2)N(Cc2cccc(F)c2)C(=O)CS3=O)c1 (stereo not given)	i
CN(C)C(=O)c1ccc2c(c1)N(C)C(CC(=O)NC1(CO)CCCCC1)CO2 (stereo not given)	i
N#Cc1cccc(C(=O)NC2CCCN(c3cc(-c4ccc(Cl)cc4)[nH]n3)C2)c1 (stereo not given)	i
CNC(=O)c1[nH]cnc1C(=O)NC1CCCCC1	i
O=C1NCc2ccccc2CC12CCCN2Cc1ccc(O)cc1O (stereo not given)	89.1µM*
COc1ccc(C)cc1NC(=O)C(=O)N1CCCC1	i
CCOc1ccc(NC(=O)Cn2ccn3nc4c(c3c2=O)CCCC4)cc1	i
O=C(Cn1cccc1-c1nc(-c2ccccc2)no1)NCc1ccc(F)cc1F	i
O=C(CN(C(=O)CCC(=O)Nc1nccs1)c1cccc(F)c1)NCc1ccccc1	i
Cc1c(C(=O)N2CCC(C)CC2)c(S(=O)(=O)NCc2ccc(Br)cc2)c(C)n1C	i
O=C(c1ccc(Cl)cc1)N1CCC([C@@H]2CNC[C@H]2CO)CC1	i
COCC1CN(S(=O)(=O)Cc2ccccc2)CC12CCNCC2 (stereo not given)	i
O=C(O)Cn1ccc2cc(OCCc3cccc(-c4ccccc4F)c3)cnc21	31.6µM*
O=C(Cc1ccccc1)N1CCCC(c2noc(COc3ccccc3F)n2)C1 (stereo not given)	i
COc1ccc(S(=O)(=O)n2nc(-c3ccco3)nc2NCc2ccc(OC)c(OC)c2)cc1	i
COc1ccc(-c2noc([C@@H]3CCCN3C(=O)c3ccc(OC)cc3C)n2)cc1	i
Cc1cccc(NC(=O)NCCOCCn2c(=O)oc3ccccc32)c1C	i
SMILES	KDM5B inh
COc1ccc(CCNC(=O)c2ccc(Cn3c(SCC(=O)NCCC(C)C)nc4cc5c(cc4c3=O)OCO5)cc2)cc1OC	i
CCNC(=O)c1cnc2c(-c3ccccc3)c(C)nn2c1C	i
Cc1c(Cl)cccc1NC(=O)CCn1cnnn1	i
COc1ccc(OC)c(C2C3=C(CCCC3=O)Nc3nc(SCc4ccccc4F)[nH]c(=O)c32)c1 (stereo not given)	i
C[S+](=O)([O-])c1ccc(-c2cc3c(ccn3Cc3ccncc3)c(N3CCOCC3)n2)cc1	25.1µM*
O=C(c1cc2cc(Br)cc(Br)c2oc1=O)N1CCc2ccccc2C1	i
CCC(CC)c1nnc(NC(=O)c2cc(C)nc3ccccc23)s1	i
Cc1ccc2c(c1)-c1c(c(C(=O)N3CCN(c4cc(C)ccc4C)CC3)nn1C)CS2	i
CC(C)OCCCNC(=O)c1ccc(Cn2c(=O)c3cccn3c3cccnc32)cc1	i
O=C(CCCc1nc2ccccc2[nH]1)N1CCc2c(nc3cc(-c4ccccc4)[nH]n3c2=O)C1	31.6µM*
c1cncc(-c2ccnc(NCCCn3nccc3C3CC3)n2)c1	28.2µM*
COc1ccc(OC)c2c1cc(C(=O)NCC(=O)N1CCN(Cc3ccccc3)CC1)n2C	i
COC(=O)COc1ccc2c(=O)c(-c3ccc(OC)c(OC)c3)c(C(F)(F)F)oc2c1	i
CCNS(=O)(=O)c1ccc2c(c1)NC(=O)C(C)CS2 (stereo not given)	i
Clc1ccc(CSc2ccc(-c3cccs3)nn2)cc1	i
Cc1ccc(CNC(=O)c2ccc(NC(=O)c3cc4c(=O)[nH]c(C)cn4n3)cc2)cc1	3.16µM*
Cc1ccn2c(NC3CCCC3)c(-c3ccncc3)nc2c1	i
O=C(Nc1c(-c2ccc(F)cc2)nc2ccccn12)c1ccccc1F	i
Cn1nc(C2CCCN2)c2c(C(=O)NCc3ccncc3)cc(C3CC3)nc21 (stereo not given)	79.4µM*
CN(CC(=O)Nc1ccc(Nc2ccccc2)cc1)C1=NS(=O)(=O)c2ccccc21	i
CN1[C@@H](CCC(=O)N2CCN(c3ccccn3)CC2)CNC(=O)[C@@H]2[C@H]1CCN2Cc1cccs1	28.2µM*
O=C(C1CCN(C(=O)N2CC3CC(C2)[C@H]2CCCC(=O)N2C3)CC1)N1CCN(c2ccccc2)CC1 (stereo not given in full)	i
CCCCNC(=O)c1ccc2c(=O)n(Cc3ccc(OC)cc3)c(=O)[nH]c2c1	i
Cc1ccc(S(=O)(=O)N[C@@H]2CN(C)C[C@H]2CN(C)C)cc1F	i
